{"source": "PubChem BioAssay (EPA / NIEHS)", "note": "Where “and” joins values, the source holds several entries; their conditions need not be identical. Equal entries are not always repeated. Records with an inconclusive call do not appear. Some structures have more than one record in an assay (separate samples or runs), and their calls can disagree. Calls of active or inactive are those of the source. How the source made its calls: active means hit-call score of the fitted dose curve at least 0.9, where 1 is the maximum; inconclusive means response in the unintended direction; inactive means score below 0.9."}
{"target": "Cellular tumor antigen p53 (Homo sapiens) (UniProt P04637)", "sequence (P04637 whole entry, looked up)": "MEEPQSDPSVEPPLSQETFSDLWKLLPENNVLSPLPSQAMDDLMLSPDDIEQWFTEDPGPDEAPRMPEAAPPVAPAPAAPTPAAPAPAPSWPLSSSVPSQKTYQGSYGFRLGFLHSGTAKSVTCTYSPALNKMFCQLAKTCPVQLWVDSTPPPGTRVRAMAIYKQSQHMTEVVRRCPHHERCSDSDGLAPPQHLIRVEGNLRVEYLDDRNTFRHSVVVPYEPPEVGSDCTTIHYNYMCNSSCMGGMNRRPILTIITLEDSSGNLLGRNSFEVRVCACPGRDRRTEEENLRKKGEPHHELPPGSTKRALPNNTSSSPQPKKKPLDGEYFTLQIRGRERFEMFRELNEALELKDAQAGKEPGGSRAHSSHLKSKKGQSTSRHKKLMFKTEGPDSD", "assay": "TOX21_p53_BLA_p2_ratio: Tox21 HCT-116 p53 Agonism Beta-lactamase Assay, Ratio, Phase 2 (AID 2283592)", "outline": "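Human colon HCT116 cells with an inducible p53 beta-lactamase reporter are exposed to test chemicals for 16 h at 37C. Reporter induction is read as the 460/530 nm emission ratio after CCF4-AM loading, normalized to DMSO.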"}
{"smiles": "CCN(CC)CCNc1ccc(CNC=O)c2sc3ccc(OC)cc3c(=O)c12", "AC50": "10.2 µM (active)"}
{"smiles": "CN(C)C=O", "outcome": "inactive"}
{"smiles": "O=C(OCCOCCOC(=O)c1ccccc1)c1ccccc1", "outcome": "inactive"}
{"smiles": "CCCCCCCCC(=O)O", "outcome": "inactive"}
{"smiles": "CC[C@H](c1ccc(O)cc1)[C@@H](CC)c1ccc(O)cc1", "AC50": "66.6 µM (active)", "outcome": "inactive"}
{"smiles": "CC(C)(C)c1ccc(O)c(C(C)(C)C)c1", "outcome": "inactive"}
{"smiles": "O=[N+]([O-])c1ccc(O)cc1", "outcome": "inactive"}
{"smiles": "CCCCOCCO", "outcome": "inactive"}
{"smiles": "CCC(C)(C)C1CCC(O)CC1", "note": "(stereo unspecified)", "outcome": "inactive"}
{"smiles": "NC(=O)N1C(=O)C(C(=O)c2cc(Cl)cs2)c2cc(F)c(Cl)cc21", "note": "(stereo unspecified)", "outcome": "inactive"}
{"smiles": "CCCCCCC(=O)O", "outcome": "inactive"}
{"smiles": "ClC1=C(Cl)C(Cl)(Cl)C(Cl)=C1Cl", "outcome": "inactive"}
{"smiles": "C[C@@H]1C[C@H]2[C@@H]3CCC4=CC(=O)C=C[C@]4(C)[C@@]3(F)[C@@H](O)C[C@]2(C)[C@@]1(O)C(=O)COP(=O)(O)O", "outcome": "inactive"}
{"smiles": "CCCCC(CC)COC(=O)CCCCC(=O)OCc1ccccc1", "note": "(stereo unspecified)", "outcome": "inactive"}
{"smiles": "O=C(O)Cc1cc(I)c(Oc2cc(I)c(O)c(I)c2)c(I)c1", "outcome": "inactive"}
{"smiles": "CCc1nn(C2CCCCC2)c2cc(C3(C#N)CCC(C(=O)O)CC3)ccc12", "note": "(stereo unspecified)", "AC50": "46.3 µM (active)"}
{"smiles": "CCCCCCCCOC(=O)CCCCCCCCC(=O)OCCCCCCCC", "outcome": "inactive"}
{"smiles": "Oc1cccc(O)c1", "outcome": "inactive"}
{"smiles": "CCc1ccc(CCOc2ccc(CC3SC(=O)NC3=O)cc2)nc1", "note": "(stereo unspecified)", "outcome": "inactive"}
{"smiles": "OCCC(F)(F)C(F)(F)C(F)(F)C(F)(F)C(F)(F)C(F)(F)C(F)(F)C(F)(F)F", "outcome": "inactive"}
{"smiles": "Cc1oc(-c2ccccc2)nc1CCOc1ccc(C[C@H](Nc2ccccc2C(=O)c2ccccc2)C(=O)O)cc1", "AC50": "72.3 µM (active)"}
{"smiles": "c1ccc2c(c1)ccc1ccccc12", "outcome": "inactive"}
{"smiles": "CC(C)CCCCCCOC(=O)CCCCC(=O)OCCCCCCC(C)C", "outcome": "inactive"}
{"smiles": "COc1ccc([N+](=O)[O-])cc1N", "outcome": "inactive"}
{"smiles": "Cc1cc(CCN2CCN(c3nsc4ccccc34)CC2)cc2c1NC(=O)CC2(C)C", "AC50": "71.6 µM (active)"}
{"smiles": "CCCOc1sc(C(=O)N2CCC(c3cc(CN)ccc3F)CC2)c(C)c1Br", "AC50": "80.1 µM (active)"}
{"system": "not listed separately", "assay": "TOX21_p53_BLA_p3_viability: Viability Assessment in the Tox21 HCT-116 p53 Agonism Beta-lactamase Assay, Phase 3 (AID 2283593);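 further: cells exposed to compound for 16 h before reading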", "outline": "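HCT116 cells, 4000/well, dosed 5 h after plating by pin transfer (217-fold dilution from DMSO stock) and incubated 16 h at 37C, 5% CO2. Viability read as ATP luminescence with CellTiter-Glo after 30 min at room temperature.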"}
{"smiles": "CCN(CC)CCNc1ccc(CNC=O)c2sc3ccc(OC)cc3c(=O)c12", "outcome": "inactive"}
{"smiles": "N#C[C@@H]1CC(F)(F)CN1C(=O)CNC1CC2CCC(C1)N2c1ncccn1", "note": "(stereo partly specified)", "outcome": "inactive"}
{"smiles": "CN(C)C=O", "outcome": "inactive"}
{"smiles": "CCCCCCCCC(=O)O", "outcome": "inactive"}
{"smiles": "CC[C@H](c1ccc(O)cc1)[C@@H](CC)c1ccc(O)cc1", "outcome": "inactive"}
{"smiles": "CC(C)(C)c1ccc(O)c(C(C)(C)C)c1", "AC50": "63.6 µM (active) and 86.7 µM (active)"}
{"smiles": "O=[N+]([O-])c1ccc(O)cc1", "outcome": "inactive"}
{"smiles": "CCC(C)(C)C1CCC(O)CC1", "note": "(stereo unspecified)", "outcome": "inactive"}
{"smiles": "NC(=O)N1C(=O)C(C(=O)c2cc(Cl)cs2)c2cc(F)c(Cl)cc21", "note": "(stereo unspecified)", "outcome": "inactive"}
{"smiles": "CCCCCCC(=O)O", "outcome": "inactive"}
{"smiles": "ClC1=C(Cl)C(Cl)(Cl)C(Cl)=C1Cl", "AC50": "5.7 µM (active) and 3.42 µM (active)"}
{"smiles": "C[C@@H]1C[C@H]2[C@@H]3CCC4=CC(=O)C=C[C@]4(C)[C@@]3(F)[C@@H](O)C[C@]2(C)[C@@]1(O)C(=O)COP(=O)(O)O", "outcome": "inactive"}
{"smiles": "O=C(O)Cc1cc(I)c(Oc2cc(I)c(O)c(I)c2)c(I)c1", "AC50": "46.1 µM (active)"}
{"smiles": "CCc1nn(C2CCCCC2)c2cc(C3(C#N)CCC(C(=O)O)CC3)ccc12", "note": "(stereo unspecified)", "outcome": "inactive"}
{"smiles": "Oc1cccc(O)c1", "outcome": "inactive"}
{"smiles": "CCc1ccc(CCOc2ccc(CC3SC(=O)NC3=O)cc2)nc1", "note": "(stereo unspecified)", "outcome": "inactive"}
{"smiles": "Cc1oc(-c2ccccc2)nc1CCOc1ccc(C[C@H](Nc2ccccc2C(=O)c2ccccc2)C(=O)O)cc1", "AC50": "10.7 µM (active)"}
{"smiles": "CCCCC(CC)COC(=O)CCCCC(=O)OCC(CC)CCCC", "note": "(stereo unspecified)", "outcome": "inactive"}
{"smiles": "COc1ccc([N+](=O)[O-])cc1N", "outcome": "inactive"}
{"smiles": "Cc1cc(CCN2CCN(c3nsc4ccccc34)CC2)cc2c1NC(=O)CC2(C)C", "AC50": "19.9 µM (active)"}
{"smiles": "CCCOc1sc(C(=O)N2CCC(c3cc(CN)ccc3F)CC2)c(C)c1Br", "AC50": "80 µM (active)"}
{"target": "Cellular tumor antigen p53 (Homo sapiens) (UniProt P04637)", "assay": "TOX21_p53_BLA_p3_ratio: Tox21 HCT-116 p53 Agonism Beta-lactamase Assay, Ratio, Phase 3 (AID 2283596)", "outline": "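HCT116 p53-bla cells (4000/well) given compound in DMSO (217-fold dilution) after 5 h, incubated 16 h at 37C. CCF4-AM substrate 2 h at room temperature; 460/530 nm emission ratio, gain fitted against DMSO.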"}
{"smiles": "CC(C)(C)c1ccc(O)c(C(C)(C)C)c1", "AC50": "77.4 µM (active) and 79.4 µM (active)"}
{"smiles": "NC(=O)N1C(=O)C(C(=O)c2cc(Cl)cs2)c2cc(F)c(Cl)cc21", "note": "(stereo unspecified)", "AC50": "2.59 µM (active)"}
{"smiles": "O=C(O)Cc1cc(I)c(Oc2cc(I)c(O)c(I)c2)c(I)c1", "AC50": "28.2 µM (active)"}
{"smiles": "CCCCCCCCOC(=O)CCCCCCCCC(=O)OCCCCCCCC", "outcome": "inactive"}
{"smiles": "CCc1ccc(CCOc2ccc(CC3SC(=O)NC3=O)cc2)nc1", "note": "(stereo unspecified)", "outcome": "inactive"}
{"smiles": "c1ccc2c(c1)ccc1ccccc12", "outcome": "inactive"}
{"smiles": "Cc1cc(CCN2CCN(c3nsc4ccccc34)CC2)cc2c1NC(=O)CC2(C)C", "outcome": "inactive"}
{"smiles": "CCCOc1sc(C(=O)N2CCC(c3cc(CN)ccc3F)CC2)c(C)c1Br", "AC50": "80.4 µM (active)"}
{"system": "not listed separately", "assay": "TOX21_p53_BLA_p4_viability: Viability Assessment in the Tox21 HCT-116 p53 Agonism Beta-lactamase Assay, Phase 4 (AID 2283597);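 further: hits lower the luminescence signal meaning cytotoxicity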", "outline": "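Luminescent ATP readout (CellTiter-Glo, 30 min, room temperature) in the same wells as the p53 bla ratio. HCT116 cells were treated for 16 h at 37C with DMSO-dissolved compounds.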"}
{"smiles": "CCN(CC)CCNc1ccc(CNC=O)c2sc3ccc(OC)cc3c(=O)c12", "outcome": "inactive"}
{"smiles": "N#C[C@@H]1CC(F)(F)CN1C(=O)CNC1CC2CCC(C1)N2c1ncccn1", "note": "(stereo partly specified)", "outcome": "inactive"}
{"smiles": "CN(C)C=O", "outcome": "inactive"}
{"smiles": "O=C(OCCOCCOC(=O)c1ccccc1)c1ccccc1", "outcome": "inactive"}
{"smiles": "CCCCCCCCC(=O)O", "outcome": "inactive"}
{"smiles": "CC[C@H](c1ccc(O)cc1)[C@@H](CC)c1ccc(O)cc1", "AC50": "57.8 µM (active)", "outcome": "inactive"}
{"smiles": "CC(C)(C)c1ccc(O)c(C(C)(C)C)c1", "AC50": "42.7 µM (active)", "outcome": "inactive"}
{"smiles": "O=[N+]([O-])c1ccc(O)cc1", "outcome": "inactive"}
{"smiles": "NC(=O)N1C(=O)C(C(=O)c2cc(Cl)cs2)c2cc(F)c(Cl)cc21", "note": "(stereo unspecified)", "outcome": "inactive"}
{"smiles": "CCCCCCC(=O)O", "outcome": "inactive"}
{"smiles": "ClC1=C(Cl)C(Cl)(Cl)C(Cl)=C1Cl", "outcome": "inactive"}
{"smiles": "C[C@@H]1C[C@H]2[C@@H]3CCC4=CC(=O)C=C[C@]4(C)[C@@]3(F)[C@@H](O)C[C@]2(C)[C@@]1(O)C(=O)COP(=O)(O)O", "outcome": "inactive"}
{"smiles": "O=C(O)Cc1cc(I)c(Oc2cc(I)c(O)c(I)c2)c(I)c1", "AC50": "30.9 µM (active)"}
{"smiles": "CCc1nn(C2CCCCC2)c2cc(C3(C#N)CCC(C(=O)O)CC3)ccc12", "note": "(stereo unspecified)", "outcome": "inactive"}
{"smiles": "CCCCCCCCOC(=O)CCCCCCCCC(=O)OCCCCCCCC", "outcome": "inactive"}
{"smiles": "Oc1cccc(O)c1", "outcome": "inactive"}
{"smiles": "CCc1ccc(CCOc2ccc(CC3SC(=O)NC3=O)cc2)nc1", "note": "(stereo unspecified)", "outcome": "inactive"}
{"smiles": "Cc1oc(-c2ccccc2)nc1CCOc1ccc(C[C@H](Nc2ccccc2C(=O)c2ccccc2)C(=O)O)cc1", "AC50": "6.19 µM (active)"}
{"smiles": "c1ccc2c(c1)ccc1ccccc12", "outcome": "inactive"}
{"smiles": "CC(C)CCCCCCOC(=O)CCCCC(=O)OCCCCCCC(C)C", "outcome": "inactive"}
{"smiles": "COc1ccc([N+](=O)[O-])cc1N", "outcome": "inactive"}
{"smiles": "Cc1cc(CCN2CCN(c3nsc4ccccc34)CC2)cc2c1NC(=O)CC2(C)C", "AC50": "74.3 µM (active)"}
{"smiles": "CCCOc1sc(C(=O)N2CCC(c3cc(CN)ccc3F)CC2)c(C)c1Br", "AC50": "31.7 µM (active)"}
